Measurements: paper PMC7819943, “Rice protein-binding microarrays: a tool to detect cis-acting elements near promoter regions in rice”
Whole data set: some 35,000 sequences, median “fluorescence intensity (a.u.)” near 10,000, cut for the highest 2% near 52,000. Only a selection was taken, and the highest values are over-represented in it overall.

Each sequence was assayed against T1, OsWOX13 (Oryza sativa, UniProt Q5QMM3 1-267) (assay: protein-binding microarray (RPBM); PBS, 2% BSA, 51.3 ng/ul salmon testes DNA, 50 uM zinc acetate, 200 nM TF, 25 C, 1 h; high values mean tight binding). Settings: protein: recombinant; tags: N-terminal polyhistidine and DsRed monomer fusion (pET32a); label: CyDye5-dUTP incorporated in the synthesized complementary strand; 3' TTTTT single-stranded linker to array surface; dsDNA, one strand shown.
T1 sequence: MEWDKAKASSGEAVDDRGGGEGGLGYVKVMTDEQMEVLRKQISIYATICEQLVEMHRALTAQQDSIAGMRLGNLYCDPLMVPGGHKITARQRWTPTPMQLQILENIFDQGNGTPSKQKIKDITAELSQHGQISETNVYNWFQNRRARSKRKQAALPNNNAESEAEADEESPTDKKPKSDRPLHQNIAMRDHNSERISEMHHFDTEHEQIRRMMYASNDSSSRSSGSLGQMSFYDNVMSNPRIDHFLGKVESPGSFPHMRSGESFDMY
Procedure, shortened: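 For the binding signal, per-feature fluorescence intensity was read in arbitrary units on an Axon 4000B scanner. Before scanning, a 2% BSA-blocked custom Agilent array made double-stranded with Cy5-dUTP was washed after 1 h at 25 °C with 200 nM protein and 50 µM zinc acetate. The proteins were Ni–NTA-purified transcription factors with N-terminal polyhistidine and DsRed fusions, expressed in E. coli BL21-CodonPlus.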

Sequence | binding signal
ATTACATACCTGATTGAGTTGGTACTACAAGGCAGGGAGCCGGAGTCACCTAGTGCAG | 16400 fluorescence intensity (a.u.)
TCTTCACATGAATGATGAAATTGCTAGTAGCATGTCTTCACGGAGTCACCTAGTGCAG | 3410 fluorescence intensity (a.u.)
CTACAAAATTAAGCTGATAGCAACATCATTCACACATGGACGGAGTCACCTAGTGCAG | 4120 fluorescence intensity (a.u.)
AAAGTAATTAGTGTTTTCTTGATTAGTCTTTTCCTTGTATCGGAGTCACCTAGTGCAG | 42700 fluorescence intensity (a.u.)
CTATCATATTGACAGCTTTGTAATTGCTTTTGACAGGTTCCGGAGTCACCTAGTGCAG | 26400 fluorescence intensity (a.u.)
AGAAAATTTAATCTTAAATATGGACATTACGAATGTACAACGGAGTCACCTAGTGCAG | 4110 fluorescence intensity (a.u.)
GAATTGATGGAATTTAGGCCGCCAGCAAGCAAAGACCGAGCGGAGTCACCTAGTGCAG | 13300 fluorescence intensity (a.u.)
GAGTTATGATTTGTTACAATAATTGTAACTTATTGTAAAGCGGAGTCACCTAGTGCAG | 27900 fluorescence intensity (a.u.)
TTAGATTGGGACAGTACGTAGGAATTGGTTGATTTCCGGGCGGAGTCACCTAGTGCAG | 16300 fluorescence intensity (a.u.)
AAGATACGTGATTGAAATCATTCCATTATGGACGACATTGCGGAGTCACCTAGTGCAG | 54000 fluorescence intensity (a.u.)
GCCCTTGATTTCTGACTAGATTTGTGTTATTCTACTTACACGGAGTCACCTAGTGCAG | 27200 fluorescence intensity (a.u.)
ACATTTACTTAATTGTAAATATATATTTTGGTAATATATGCGGAGTCACCTAGTGCAG | 9650 fluorescence intensity (a.u.)
GTCCTACATATGCTAAATTGGCAATATGTAAAGATTTACTCGGAGTCACCTAGTGCAG | 4980 fluorescence intensity (a.u.)
AACCATGTTTGACTCAACATAATTAGTGCGACAAACCGCACGGAGTCACCTAGTGCAG | 4590 fluorescence intensity (a.u.)
ACTAATTAGACTTAAAAGATTTGTCTCATGATTTACTCCCCGGAGTCACCTAGTGCAG | 56300 fluorescence intensity (a.u.)
CCAGATTGATGGCTATCATCAGGCCATGCTGTTCTCGTCTCGGAGTCACCTAGTGCAG | 59800 fluorescence intensity (a.u.)
GATCTAATTTGAAATGTGATAAATTGTTTTCAATAAATGGCGGAGTCACCTAGTGCAG | 27700 fluorescence intensity (a.u.)
CATCATGATTTGATGATGGATTAATTATGCTTAATAAATTCGGAGTCACCTAGTGCAG | 55300 fluorescence intensity (a.u.)
ATATGATTATGTGATAATGTTTGAGAGTACAAACAAATGACGGAGTCACCTAGTGCAG | 19000 fluorescence intensity (a.u.)
ACTCCCTATTAATTTCCATCACCTTTACCAAACAAGATATCGGAGTCACCTAGTGCAG | 6910 fluorescence intensity (a.u.)
AATTTACACTTAATTTGCTATTTGCTATACATGTTTTCTACGGAGTCACCTAGTGCAG | 10800 fluorescence intensity (a.u.)
ATGAAGAAACTGTTGGTGATTTGACAAGTAGGCTTGGTTCCGGAGTCACCTAGTGCAG | 6530 fluorescence intensity (a.u.)
CATAATTACCAGACATGTTAAATTTAATATATGGATGTATCGGAGTCACCTAGTGCAG | 40800 fluorescence intensity (a.u.)
GAGTGGTAAATAATTAATTATTACATATTTGTATAAATCGCGGAGTCACCTAGTGCAG | 22800 fluorescence intensity (a.u.)

Sequence | binding signal
CAAACTAATAATTTGGCTTTTGGCTTCTGCTGAAGCAAGTCGGAGTCACCTAGTGCAG | 4830 fluorescence intensity (a.u.)
CCCTCCAATCAAATTAACCTCCATATCTCTAGCAATCTGCCGGAGTCACCTAGTGCAG | 29800 fluorescence intensity (a.u.)
CCCAATTAATTACAATGGGCCACACGCTCGTGGCCCAACTCGGAGTCACCTAGTGCAG | 10900 fluorescence intensity (a.u.)
ATTAATTAAGTTACTGTGTTACTCCTAGCTACTCCTCCGTCGGAGTCACCTAGTGCAG | 22600 fluorescence intensity (a.u.)
TTCCGATTATTATTTGTATTTATTAATTTAGGATTTCTCTCGGAGTCACCTAGTGCAG | 8170 fluorescence intensity (a.u.)
ACACAATCATTTATACAAAGCATATAATGGGCCTGTTCGGCGGAGTCACCTAGTGCAG | 6100 fluorescence intensity (a.u.)
GTAGATAATTAAATCGGATTAGCATTAGATAATCAAGCAACGGAGTCACCTAGTGCAG | 37000 fluorescence intensity (a.u.)
GCTTAATTGAAGGAGCCATGGCAGCTGTCCTCTCCCGCCGCGGAGTCACCTAGTGCAG | 53200 fluorescence intensity (a.u.)
TTGATCTGATTAATTAACTGATCAGACGGGTCGACGGGACCGGAGTCACCTAGTGCAG | 55700 fluorescence intensity (a.u.)
TCGCTAATAAATCATATGATGTCATGGGCCCGAGACATCTCGGAGTCACCTAGTGCAG | 3380 fluorescence intensity (a.u.)
CTCTCTCCTTGGCCTCTTCCTCCCTGGTCGGTAGCGCAGCCGGAGTCACCTAGTGCAG | 59600 fluorescence intensity (a.u.)
GATAGATAGATAGATAGATAGATAGATTTGTTGGCTGTGTCGGAGTCACCTAGTGCAG | 63500 fluorescence intensity (a.u.)
TCCCCTCTGATTAATTAATTAATTAATTAATTAGCTAAAACGGAGTCACCTAGTGCAG | 65500 fluorescence intensity (a.u.)
CCAGTGATCAATTTAGCTCCATTTCACTAGTGCAATCTGTCGGAGTCACCTAGTGCAG | 9160 fluorescence intensity (a.u.)
GTAGTTAACCATTTAACCTGATGATGTGAGGACGAAAGAACGGAGTCACCTAGTGCAG | 4950 fluorescence intensity (a.u.)
TACTAATTTAGAGTATTAAACATAAACTAATAATAAAAGTCGGAGTCACCTAGTGCAG | 9830 fluorescence intensity (a.u.)
AGGGAAAGTTGTGATTGAGGGAGGATGTTAGATAATGTTACGGAGTCACCTAGTGCAG | 10100 fluorescence intensity (a.u.)
TTGTAATTAATTAACTGATTAATTAAACTGCATGAATTTTCGGAGTCACCTAGTGCAG | 60100 fluorescence intensity (a.u.)
TTGTATAAATTGCTATTAGATTGGCTATATATGAATTAGACGGAGTCACCTAGTGCAG | 37500 fluorescence intensity (a.u.)
ATTTAAATTTCCATCCTTAAATTTGAAGGTGATTTTGAGGCGGAGTCACCTAGTGCAG | 21500 fluorescence intensity (a.u.)
ACCCAGTAATTTCCAAATCTAAAGATAGGAGATTTTAGGACGGAGTCACCTAGTGCAG | 6740 fluorescence intensity (a.u.)
TCCTAATTAATGTTAGAAATTTTCCTAATTAATGCTAGAACGGAGTCACCTAGTGCAG | 28600 fluorescence intensity (a.u.)
TTAATTTGTTGTGATTAACGTGGCATGCATGACACTAAAGCGGAGTCACCTAGTGCAG | 26900 fluorescence intensity (a.u.)
AGCCTAATTAATCCGTCATTAGCAAATATTTACTGTAGCACGGAGTCACCTAGTGCAG | 28400 fluorescence intensity (a.u.)
